Screens (PubChem)
Sampled rows, rich in hits. Any-hit rate of the full collection: about 10%.
MCF10A rerep: inducers of DNA re-replication in MCF 10A breast cells | Potency, µM (top dose mostly 46.1 µM), for inactives: at the highest dose activity, positive = re-replication, hits mostly activators | MCF 10A DNA re-replication, Hoechst nuclear intensity, 48 h | 350,000 compounds, 2.9% hits; note: % of control where 0% means no effect; nearly all actives have a fitted effect of over 50% in size
VP16 counter: inhibits Gal4-VP16 luciferase reporter, ROR gamma counter-screen; Drosophila S2 Gal4-VP16 UAS-luciferase, luminescence, 20 h; Potency, µM (series often up to 53.6 µM), for the others: top-dose activity, negative = inhibition, most hits filed as inhibitors; 310,000 compounds, 3.5% hits; AID 2546;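 note: Gal4-VP16 expression switched on by copper sulfate through the metallothionein promoter; % is set by controls: 0 for no effect and ±100 for the full control effect; nearly all actives have a fitted effect of over 50% in size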
ELG1 repair inh: blocks ELG1-dependent DNA repair in HEK293T cells; HEK293T ELG1-luciferase reporter, luminescence, 16 h; DNA damage induced by 5-fluorouridine; Potency, µM (top dose mostly 46.1 µM), for inactives: top-dose activity change, negative = inhibition, usual class: inhibitors; 330,000 compounds, 2.3% hits; AID 504467; note: % is set by controls: 0 for no effect and ±100 for the full control effect; nearly all actives have a fitted effect of over 55% in size
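HEK293T cells expressing luciferase-tagged ELG1 (2,000/well) received 5-Fluorouridine plus compound or DMSO for 16 hr at 37 °C. Luciferase was read by ONE-Glo luminescence after 30 min at room temperature.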
SW480 rereplic: induces DNA re-replication in SW480 colon adenocarcinoma cells. Potency, µM (titrated, usually from 46.1 µM), for the others: at the highest dose re-replication activation, most hits filed as activators. SW480 DNA re-replication, Hoechst DNA content imaging, 48 h. 340,000 compounds, 1.8% hits; note: % of control where 0% means no effect; nearly all actives have a fitted effect of over 55% in size
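DNA re-replication was detected as more nuclei of elevated Hoechst intensity after 48 hr exposure to compound (23 nL pinned per well of 250 cells).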
RORgamma inh: blocks mouse ROR gamma transcriptional activity. P51450. Drosophila S2 Gal4-RORgamma UAS-luciferase reporter, 20 h. Potency, µM (top dose mostly 53.6 µM), for the others: at the top dose activity change, negative = inhibition, most hits filed as inhibitors. 310,000 compounds, 5.4% hits; note: % is set by controls: 0 for no effect and ±100 for the full control effect; nearly all actives have a fitted effect of over 60% in size
Target sequence (P51450 whole entry, looked up, the tested form may be a part): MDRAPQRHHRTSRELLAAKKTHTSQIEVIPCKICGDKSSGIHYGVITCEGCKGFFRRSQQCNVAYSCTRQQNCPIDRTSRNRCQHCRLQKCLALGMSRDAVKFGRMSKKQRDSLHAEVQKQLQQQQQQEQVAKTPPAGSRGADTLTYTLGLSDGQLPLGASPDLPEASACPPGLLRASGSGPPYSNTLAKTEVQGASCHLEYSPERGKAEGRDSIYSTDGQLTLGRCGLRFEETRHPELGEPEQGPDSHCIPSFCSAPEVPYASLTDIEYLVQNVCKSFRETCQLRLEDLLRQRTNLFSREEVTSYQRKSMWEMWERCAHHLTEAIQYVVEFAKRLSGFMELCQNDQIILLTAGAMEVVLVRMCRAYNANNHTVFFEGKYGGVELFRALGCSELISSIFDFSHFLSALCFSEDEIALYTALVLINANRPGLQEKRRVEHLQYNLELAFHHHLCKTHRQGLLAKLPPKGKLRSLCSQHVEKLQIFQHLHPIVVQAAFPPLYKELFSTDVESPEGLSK
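Drosophila Schneider cells stably carrying a metallothionein-driven Gal4 DBD–ROR gamma fusion and a UAS-Photinus luciferase reporter were exposed to compound for 1 hr, then induced with copper sulfate (700 uM final) for 20 hr at ambient temperature before luminescence reading.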
An asterisk follows results filed as active; ? = inconclusive; . = no result shown; ! = not confirmed by another sample. Calls come from the whole dose curve; as a rule, active = well fitted curve in the direction sought with a large enough effect; inconclusive = small, poorly fitted or top-dose-only effect, or another doubt; inactive = no such curve, though single readings can be large; an effect the other way counts as inactive or inconclusive. Potency is the fitted concentration of half-maximal effect.

SMILES	MCF10A rerep	VP16 counter	ELG1 repair inh	SW480 rereplic	RORgamma inh
COc1ccccc1[C@]1(C)ON(c2ccccc2C(F)(F)F)C1=O	14%	.	21µM*	9%	.
COc1cc(S(=O)(=O)N2CCOCC2)ccc1NC(=O)COC(=O)c1cc(OC)c(OC)c(OC)c1	-3%	.	?	-5%	.
C=CCN(C(=O)c1csnn1)C(C(=O)NC1CCCC1)c1ccc(F)cc1 (configuration not stated)	0%	-5%	1%	-6%	-24%
COC(=O)c1ccc(OCC(=O)c2ccc(O)cc2O)cc1	1%	0.89µM*	?	-5%	0.079µM*
CN1/C(=C/C(=O)c2nc(S(C)(=O)=O)ncc2Cl)C(C)(C)c2ccccc21	?	5.6µM*	?	12µM*	3.2µM*
CC(C)c1ccc(OCC(=O)NNC(=S)NC(=O)C2CC2)cc1	?	?	-18%	?	?
COc1cc2c(cc1OC)CN(C(=O)c1cccs1)CC2	15%	15%	5%	-7%	4%
Cc1ccc(C(=O)Nc2ccc(C(=O)N3CCCCC3)cc2)cc1	6%	-6%	-16%	-30%	15%
CC1CC(C)CN(S(=O)(=O)c2ccc(C(=O)N(C)Cc3ccccc3)cc2)C1 (configuration not stated)	1%	.	-24%	6%	.
CC(=O)c1cccc(NC(=S)Nc2cccc3ccccc23)c1	-1%	11µM*	?	-15%	13µM*
CC(C)c1cccc(C(C)C)c1NC(=O)CN1C(=O)NC2(CCCCCCC2)C1=O	3%	.	15%	-4%	.
Cc1occc1-c1nnc(SCCNCCO)o1	-1%	1%	-2%	-2%	-29%
CC(C)N(C(=S)NCc1ccccc1)C(C)C	-2%	11µM*	-3%	1%	7.1µM*
CCN(CC)C(=O)c1sc2nc(-c3ccccn3)[nH]c(=O)c2c1C	-2%	.	.	89%	.
N#CCCN(C(=O)CN1c2cccc3cccc(c23)S1(=O)=O)c1ccccc1	5%	.	-10%	6%	.
Cc1cc(C)c(S(=O)(=O)Nc2ccc3c(c2)CCC3)c(C)c1	?	-16%	-17%	?	-12%
O=S(=O)(CS(=O)(=O)c1ccc(Cl)cc1)c1ccc(Cl)cc1	21µM*	5%	-3%	-15%	2%
Fc1ccc(NC(=S)Nc2cccnc2)cc1	5%	-18%	-13%	-2%	-15%
CC(/C=N/Nc1nc2ccccc2[nH]1)=C\c1ccccc1	?	7.1µM*	?	?	6.3µM*
COc1ccc(C(=O)/C=C/c2cn(CC(O)CN3CCN(C)CC3)c3ccccc23)cc1OC (configuration not stated)	10µM*	7%	?	23µM*	27%
Cc1ccc(C(=O)NCCn2cc(SCC(=O)Nc3cc(C)on3)c3ccccc32)cc1	2%	-16%	?	-4%	?
CCOc1ccc(/C=C/C(=O)c2ccccc2)cc1OC	?	3%	?	?	-24%
O=C(Nc1ccc(Cl)cc1)N1CCC(c2nc(-c3ccccc3Cl)no2)CC1	?	-13%	13µM*	10%	31%
O=C(N/N=C/c1ccc2c(c1)OCO2)C(=O)Nc1cccc(Cl)c1	1%	3%	?	-2%	-21%
COCc1nc(-c2ccc(-c3ccccc3)nc2OC)no1	4%	3%	28%	-2%	-3%
SMILES	MCF10A rerep	VP16 counter	ELG1 repair inh	SW480 rereplic	RORgamma inh
COC(=O)[C@@]1(Cc2ccc(F)cc2)[C@H]2c3cc(C(=O)N4CCCC4)n(Cc4c(CO)[nH]cc(C)c4=O)c3C[C@H]2CN1C(=O)c1ccccc1	.	3%	.	.	19%
CCOC(=O)CSc1nc2ccccc2c(=O)n1Cc1ccco1	-1%	0%	2%	1%	5%
Cc1ccc(-c2c3c(nc4sc(C(N)=O)c(N)c24)CCC3)cc1	12µM*	?	?	24%	?
COc1cccc(/C=N/NC(=O)C(=O)NCc2ccco2)c1O	-3%	6.3µM*	?	0%	4µM*
C/C(=N\Nc1ccc([N+](=O)[O-])cc1)c1ccc(-n2nncc2C)cc1	?	2%	7.3µM*	?	?
COCCCNC(=O)/C(C#N)=C/c1cccc(NC(=O)c2ccccc2Cl)c1	26%	-23%	1%	1.6µM*	?
COc1cccc(CNC(=O)CCS(=O)(=O)Cc2ccc(C)cc2)c1	0%	-7%	11%	7%	-4%
O=C(NNC(=S)Nc1ccc(F)cc1)C1CC1c1ccc(Cl)cc1 (configuration not stated)	?	20µM*	-1%	-12%	?
Oc1cc(OCc2ccccc2)ccc1-c1[nH]ncc1-c1ccccc1	23µM*	?	5%	1%	10µM*
COc1cccc(Nc2ncc3nc(C)c(=O)n(CCc4ccccc4)c3n2)c1	.	8%	.	.	6%
Cc1c(/C(O)=C2/C(=O)C(=O)N(CCN3CCOCC3)C2c2ccccn2)cnn1-c1ccccc1 (configuration not stated)	-10%	?	?	4%	1.1µM*
Cc1ccc(N/N=C(\Cc2nc3ccccc3[nH]2)c2ccccc2)cc1	?	?	?	1.8µM*	?
COC(=O)Nc1ccc(SCC(=O)c2cccc([N+](=O)[O-])c2)cc1	23µM*	-9%	1%	?	-18%
CCOc1ccc(NC(=S)N2CCN(S(=O)(=O)c3ccc(OC)cc3)CC2)cc1	-1%	15%	-28%	11%	1%
CCCCC(=NCCc1c(C)[nH]c2ccc(OC)cc12)C1=C(O)CC(c2ccccc2)CC1=O (configuration not stated)	2.6µM*	-1%	10µM*	7.3µM*	15%
COc1cccc2sc(Nc3nc(-c4ccncc4)cs3)nc12	21µM*	-14%	?	?	13µM*
COc1ccc(/C=C/C(=O)c2ccc3c4c(cccc24)CC3)cc1OC	18µM*	-9%	?	?	?
Cc1noc(C)c1S(=O)(=O)N(C)C[C@H]1Oc2ccc(NC(=O)NC(C)C)cc2C(=O)N([C@H](C)CO)C[C@@H]1C	17%	.	20%	-12%	.
c1ccc2c(c1)nc(NCCN1CCOCC1)c1nncn12	0%	-2%	?	-5%	-15%
CCN(CC(=O)Nc1c(F)cccc1F)C(=O)CNC(=O)COc1ccccc1	-3%	.	19%	-1%	.
CCCn1c(/C=N/Nc2nc3ccccc3[nH]2)nc2ccccc21	?	3.2µM*	?	.	2µM*
